Compounds with a hit are over-represented: about 21% of the library has one in this group of screens.
Shiga toxin inh – inhibitors of Shiga toxin in Vero cells. AID 2315. Vero cells, Shiga toxin protein synthesis inhibition reporter. 9.2% of 290,000 active. inhibition, % at 38.7 µM; in the data active means inhibition mostly above about 28%, no sharp cut-off; inactive means mostly below about 43%; further: 0% is about no effect
NS1 inh – inhibitors of influenza NS1 protein function; AID 2326; 0.4% of 270,000 active; Potency, µM (top dose mostly 46.1 µM), without a hit: at the highest dose activity, positive = more growth; calls by dose curve; further: potency means the concentration at half of the fitted maximal effect; actives are rising curves; nearly all actives have a fitted effect of over 50% in size
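S. cerevisiae expressing influenza A NS1, grown in glucose, washed, then diluted 1:100 into pH 6.0 -URA galactose medium with 23 nl compound. Growth recovery read as OD600; NS1-free strain serves as control.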
Giardia FBPA inh – Giardia lamblia aldolase inhibition | A8B2U2 | purified Giardia FBPA | Potency, µM (titrated, usually from 59.6 µM), inactives show at the highest dose activity, negative = inhibition, actives largely listed as inhibitors | 0.71% of 290,000 active; further: potency means the concentration at half of the fitted maximal effect; on the % scale 0 is the no-effect control and ±100 the full control effect; nearly all actives have a fitted effect of over 55% in size
Target sequence (A8B2U2 whole entry, looked up): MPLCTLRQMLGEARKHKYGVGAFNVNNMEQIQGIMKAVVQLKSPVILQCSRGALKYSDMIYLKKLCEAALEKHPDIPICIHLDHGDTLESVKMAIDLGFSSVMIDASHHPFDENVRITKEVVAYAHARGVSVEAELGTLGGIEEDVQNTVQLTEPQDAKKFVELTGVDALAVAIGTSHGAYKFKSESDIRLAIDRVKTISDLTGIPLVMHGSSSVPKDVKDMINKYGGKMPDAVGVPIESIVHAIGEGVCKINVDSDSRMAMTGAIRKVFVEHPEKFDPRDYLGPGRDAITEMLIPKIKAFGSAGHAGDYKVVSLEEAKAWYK
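Giardia FBPA (40 nM reagent) was preincubated 10 min at RT with compound (up to 57.5 uM final), then substrate plus GAPDH/TPI/NAD/arsenate coupling system with diaphorase/resazurin was added; resorufin fluorescence (525/598 nm) was read after 20 min.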
Pf growth 96h – inhibits malaria parasite growth, 96 h; 6.9% of 320,000 active; P. falciparum luciferase reporter growth, 96 h; Potency, µM (series often up to 28.7 µM), without a hit: at the highest dose activity change, negative = inhibition, actives largely listed as inhibitors; further: potency means the concentration at half of the fitted maximal effect; on the % scale 0 is the no-effect control and ±100 the full control effect
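Erythrocytes infected with luciferase-expressing P. falciparum were dispensed at 2% hematocrit and 0.05% parasitemia (final), then incubated with compounds 96 hours at 37 C in 5% CO2. Luminescence after detection reagent addition reported growth.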
Cycloheximide cs – affects cycloheximide protein synthesis inhibition readout, counter-screen. cell reporter, cycloheximide protein synthesis inhibition counterscreen. max response, %. 12% of 300,000 active; in the data active means max response mostly above about 13%, no sharp cut-off; inactive means mostly below about 14%; further: read at 38.3 µM for the half of the compounds with a filed dose; 0% is about no effect
Pf growth 48h – P. falciparum growth inhibition at 48 hours (one generation) | P. falciparum luciferase growth in erythrocytes, 48 h | 5.9% of 310,000 active | Potency, µM (titrated, usually from 28.7 µM), inactives show at the top dose activity change, negative = inhibition, actives largely listed as inhibitors | AID 504832; further: potency means the concentration at half of the fitted maximal effect; on the % scale 0 is the no-effect control and ±100 the full control effect
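In quantitative HTS format, infected erythrocytes bearing luciferase-reporter parasites were treated for a single generation at 37 C. Luminescence after adding detection reagent served as the growth measure.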
* hit, by the source's call; ? = inconclusive; / = no result shown. Unless noted, the call rests on the fitted dose curve; in most records, active means well fitted curve in the direction sought with a large enough effect; inconclusive means small, poorly fitted or top-dose-only effect, or another doubt; inactive means no such curve, though single readings can be large; an effect the other way counts as inactive or inconclusive.

SMILES	Shiga toxin inh	NS1 inh	Giardia FBPA inh	Pf growth 96h	Cycloheximide cs	Pf growth 48h
Cc1ccc(SCC(=O)NCCC2=CCCCC2)cc1	38*	-27%	4%	?	38*	48%
CCCc1cc(C(=O)NC2CCCC2)no1	86*	-15%	1%	-33%	41*	120%
COC(=O)c1c(C)[nH]c(C(=O)NCc2ccco2)c1C	23	/	8%	59%	20	323%
O=C(COc1ccc(Cl)cc1Cl)c1ccc[nH]1	57*	-5%	-3%	172%	31*	38%
Cc1ccc(NC(=O)CC2CCCC2)c(Br)c1	93*	-1%	/	111%	42*	88%
COc1ccc(-c2ccc(OC)c(C3C4C=CCC(C)C4C(=O)N3Cc3ccccc3)c2)cc1OC (stereo not given)	-3	/	-7%	/	5	/
c1ccc(-c2ccc(SCc3cccnc3)nn2)nc1	137*	/	?	-17%	27*	154%
Cc1sc(NC(=O)c2c(F)cccc2F)nc1-c1ccccc1	14	-12%	7%	?	10	0%
O=C(CSc1ncn[nH]1)c1ccc2c(c1)OCO2	30	-7%	-22%	26%	14*	29%
Cc1c(C(=O)Nc2ccc(S(=O)(=O)N(C)C3CCN(C)CC3)cc2)oc2c(Cl)cccc12	/	/	/	2.6µM*	/	2.9µM*
Cn1c2cc(C(=O)O)sc2c2cnn(Cc3ccccc3F)c(=O)c21	-1	/	/	/	0	/
O=C(NNC1CC(=O)N(c2cccc(Cl)c2)C1=O)c1cccs1 (stereo not given)	39*	30%	3%	8%	11	7%
CCC1CSC(Nc2ccc(C(=O)/C=C/c3ccc(OC)c(OC)c3)cc2)=N1 (stereo not given)	28*	-34%	7%	?	14	?
O=C(N/N=C/c1ccccn1)c1cc(-c2cccc3ccccc23)n[nH]1	-24	8%	-4%	10%	13*	28%
N#Cc1ccc(CSc2nnc(NC(=O)C3CC(=O)N(c4ccc5c(c4)OCCO5)C3)s2)cc1 (stereo not given)	-2	20%	10%	-16%	11*	3%
CCCCOc1ccc(NC2=NC3(CCCC3)N=C(N)N2)cc1	-9	-40%	3%	?	-2	1.2µM*
CCOc1ccc(NC(=O)c2ccc(NC(=O)c3ccccc3Br)cc2)cc1	/	/	/	11%	/	0%
CCCn1nc2cc(C(=O)NCCc3cccs3)ccc2c1OCC	73*	-5%	1%	38%	29*	9%
Cc1ccc(NC(=O)c2cc(S(=O)(=O)N3CCOCC3)ccc2F)c(C)c1	32	-9%	0%	?	23*	-18%
O=C(c1ccc(F)cc1)N1CCN(c2ccc([N+](=O)[O-])c(N3CCCCC3)c2)CC1	-13	-17%	-1%	?	-4	-9%
CCOC(=O)CNc1c(-c2ccc(O)cc2)nc2ccc(Cl)cn12	56	-12%	?	?	23*	2%
CCOc1ccc(NC(=O)CCNS(=O)(=O)c2ccc3c(c2)CC(C)N3C(C)=O)cc1 (stereo not given)	-1	-3%	8%	-10%	-2	?
O=C(COc1ccc(Cl)cc1)NCc1n[nH]c(=O)c2ccccc12	/	/	/	-23%	/	0%
CS(=O)(=O)c1ccc(C(=O)CN2C(=O)NC3(CCCc4ccccc43)C2=O)cc1 (stereo not given)	/	/	/	?	/	-11%
C/C(=N\NC(=O)c1ccc(F)cc1)c1ccc(N2CCOCC2)cc1	74*	-6%	-11%	-4%	21*	0%
SMILES	Shiga toxin inh	NS1 inh	Giardia FBPA inh	Pf growth 96h	Cycloheximide cs	Pf growth 48h
Nc1nc(-c2ccccc2)nn1C(=O)c1ccco1	19	/	1%	-3%	8	18%
O=C(Nc1ccc(N2CCN(C(=O)c3ccccc3F)CC2)cc1)c1cncc(Br)c1	-21	1%	/	?	3	?
Cc1ccc(-n2nnnc2SCC(=O)Nc2ccc3c(c2)COC3=O)cc1C	-4	8%	12%	/	17*	-3%
Cc1ccc(NC(=O)CN(C)Cc2cccs2)cc1Cl	22	-16%	-8%	47%	16*	37%
O=C1CCCC2=C1C(c1ccccc1)CC(=O)N2c1ccccc1 (stereo not given)	7	8%	19%	13µM*	-4	-13%
COc1cc(NC(=O)c2ccc([N+](=O)[O-])o2)ccc1NC(=O)c1ccco1	23	-15%	-7%	?	24	-10%
CC1CC(c2ccccc2)=Nc2ccccc2N1 (stereo not given)	54*	-2%	-11%	25%	46*	40%
Cc1cc(C)cc(NC(=O)CSc2nnc(-c3ccccc3)n2N)c1	-10	3%	5%	?	14*	0%
CC(Nc1ccc(F)cc1)=[N+](C)CCNS(=O)(=O)c1ccc(Cl)cc1	-3	8%	/	2%	-4	-27%
CC1(C)C([N+](=O)[O-])C(c2ccc(Cl)cc2)NC(c2ccc(Cl)cc2)C1[N+](=O)[O-] (stereo not given)	-11	-25%	0%	?	-7	?
COc1ccccc1CCNC(=O)C1CCC(=O)N(Cc2cccc(F)c2)C1 (stereo not given)	37*	-3%	1%	?	20*	-10%
Cc1cc(NC(=S)N(Cc2ccc(Br)cc2)Cc2ccc(C(=O)O)cc2)ccc1Cl	0	/	-4%	-27%	-2	-19%
CC1=C(C(=O)OCc2ccc3c(c2)OCO3)C(c2ccccc2OCc2ccccc2)NC(=O)N1 (stereo not given)	-27	28%	-17%	/	1	10µM*
COc1ccc(S(=O)(=O)N2CCC(C(=O)NC3CC3)CC2)cc1C	-2	9%	2%	3.3µM*	8	?
COc1ccc(OC)c(C2c3[nH]c4ccccc4c3C[C@H]3C(=O)N(C4CC4)CC(=O)N23)c1 (stereo not given in full)	-11	11%	-5%	?	-6	?
CC1(C)CCC2=C(O1)c1ccccc1C(=O)C2=O	/	-1%	1.6µM*	/	/	/
O=C(O)CCSSCCC(=O)O	/	/	/	49%	/	30%
COc1ccc(CN2C(=O)C(C)N(C(=O)c3c(F)cccc3F)c3ccccc32)cc1 (stereo not given)	15	-15%	4%	2.1µM*	4	1.9µM*
CN(C)c1ccc(/C=N\NC(=S)SCN2C(=O)C3CCC(C)(C2=O)C3(C)C)cc1 (stereo not given)	-11	?	3%	?	7	?
COc1ccc(NC(=O)N2CCCC3(CCN(C(=O)c4ccc(OC)cc4)CC3)C2)cc1	/	/	0%	/	/	/
CN(C)c1ccc(C2=NOC(CN3C(=O)c4ccccc4S3(=O)=O)C2)cc1 (stereo not given)	71*	-32%	-13%	-17%	55*	34%
CCOC(=O)C1=C(CBr)NC(=O)NC1C (stereo not given)	-2	/	-8%	40%	-3	27%
CCc1ccc(C(=O)CCC2CCCCC2=O)cc1 (stereo not given)	96*	6%	4%	29%	36*	/
O=C1NC(=Nc2ccc(Cl)cc2)/C(=C/c2ccco2)S1	14	16%	-25%	?	8	?
COc1ccccc1/C=C/C=N/NC(=O)c1ccncc1	13	2%	-3%	39%	6	0%

Assay outcomes deposited in PubChem BioAssay by National Center for Advancing Translational Sciences (NCATS).
